Screening data: PubChem, several laboratories
LRH-1 inv ag: suppresses constitutive activity of human LRH-1; O00482; HEK293T StAR-luciferase reporter, LRH-1 transfected, 24 h; 360,000 tested, 0.13% active; inhibition, % at 3.6 µM;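 active = inhibition above the mean inhibition of all tested compounds plus 3 SD, cut at about 73% in these data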;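 also: 0% = DMSO wells and 100% = reporter-only cells lacking LRH-1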
NCOA3 inh: human NCOA3 inhibition. Q9Y6Q9. HEK293 GAL4-SRC3 luciferase reporter, luminescence. inhibition, % at 3.6 µM. 360,000 tested, 0.17% active;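 active = inhibition above a per-campaign cutoff, the mean of all compounds plus 3 SD, cut at about 60% in these data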;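 also: 0% = DMSO-treated cells and 100% = gossypol-treated cells at 36 µM; higher means less SRC3-driven luciferase light from the GAL4 reporter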
SRC2 inh: inhibits human steroid receptor coactivator 2; Q15596; HEK293 GAL4-SRC2 luciferase reporter, luminescence; inhibition, % at 9 µM; 370,000 tested, 0.17% active; AID 651957;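 active = inhibition above the mean inhibition of all tested compounds plus 3 SD, set per campaign, cut at about 52% in these data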;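 also: 0% = DMSO treated cells and 100% = cells given Gossypol at 36 µM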
NCOA1 inh: human NCOA1 inhibition. HEK293 GAL4-SRC1 luciferase reporter, luminescence. inhibition, % at 3.6 µM. 360,000 tested, 0.12% active;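 active = inhibition above the campaign mean plus 3 SD, with each screening campaign given its own cutoff, cut at about 60% in these data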;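 also: 0% = DMSO treated cells and 100% = gossypol at 36 µM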
Efflux pump mplx: antifungal efflux pump inhibition, Nile Red retention; AID 485275; inhibition, % at 10 µM; S. cerevisiae Candida pump triplex; 330,000 tested, 0.44% active;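 active = plate passing quality check with inhibition over a set limit, or well fluorescence over plate mean plus 4 SD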;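 also: Nile Red retained in pooled yeast measured as flow cytometry median fluorescence; 0% = buffer negative control and 100% = Enniatin B positive control; higher means more Nile Red kept so more efflux inhibition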
COUP-TFII inh: inhibitors of human COUP-TFII (NR2F2); HEK293T NGFI-A luciferase reporter, luminescence; inhibition, % at 8.6 µM; 370,000 tested, 0.7% active; P24468;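 active = inhibition above a per-plate cutoff, mean inhibition of test wells between control levels plus 3 SD, cut at about 38% in these data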;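 also: cells cotransfected with COUP-TFII expression vector driving the NGFI-A reporter; 0% = median of COUP-TF2 test wells and 100% = reporter-only cells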
Gal4-VP16 ctr: counter-screen for COUP-TFII antagonists: inhibitors of VP16; HEK293 Gal4-VP16 luciferase reporter, luminescence; shares compounds with COUP-TFII inh; 2,500 tested, 25% active; inhibition, % at 8.5 µM; in the data active = inhibition above about 13%
COUP-TFII conf: confirmation of human COUP-TFII (NR2F2) inhibitors; shares compounds with COUP-TFII inh; HEK293 NGFI-A luciferase reporter, luminescence; inhibition, % at 8.5 µM; 2,500 tested, 45% active;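 active = mean inhibition over three repeats above a set limit taken from the earlier primary screen, cut at about 38% in these data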;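 also: 100% = cells given the luciferase reporter alone without the COUP-TF2 vector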
Numbers without * were called inactive; nt = no result shown. The list is not random: actives were taken first. Their share in the collection is about 1.2%.

SMILES	LRH-1 inv ag	NCOA3 inh	SRC2 inh	NCOA1 inh	Efflux pump mplx	COUP-TFII inh	Gal4-VP16 ctr	COUP-TFII conf
CC1(C(=O)Nc2ccccc2)CCN1C(=O)Cc1ccc(-c2ccccc2)cc1 (centres undefined)	26.2	1.9	21.5	2.9	nt	28.6	nt	nt
CC(C)(C)c1ccc(-c2nnc(SCC(=O)Nc3cccc4ccccc34)n2Cc2ccco2)cc1	nt	nt	-11.2	nt	nt	37.8*	4.3	11.1
CC(=O)N1CCCC(c2cc(C(=O)Nc3ccccc3)no2)C1 (centres undefined)	32.5	31.2	44.5	24.9	nt	41.0*	16.6*	59.1*
CC(=O)Nc1ccc(NS(=O)(=O)C(F)(F)F)cc1	5.1	7.5	7.7	-6.0	0.1	3.9	nt	nt
COc1ccc(NC(=O)C2CCN(C(=O)c3cccs3)CC2)cc1	2.8	-1.6	6.1	4.9	-0.1	13.4	nt	nt
O=C(Nc1cccc(S(=O)(=O)N2CCOCC2)c1)c1ccc2c(=O)n3c(nc2c1)CCCCC3	2.5	26.6	8.8	-17.3	0.0	38.7*	-3.2	8.8
COC(=O)c1cc(NC(=O)c2nccnc2C(=O)O)cc(C(=O)OC)c1	-3.1	-3.8	7.9	7.7	-0.1	-23.9	nt	nt
CCn1cc(CNC(=O)c2ccc(Cl)c([N+](=O)[O-])c2)c(C)n1	-19.6	11.0	9.2	-44.4	-0.1	-14.0	nt	nt
O=C(Nc1ccc(F)cc1)c1ccc(CN2CCc3ccccc3C2)cc1	15.2	-1.6	19.1	19.6	0.1	45.3*	-41.0	34.1
COc1cc(-c2coc3c(C(=O)NCc4ccc(OC)c(OC)c4)cccc23)ccc1O	38.3	-0.8	-8.1	-5.5	nt	66.6*	-0.2	62.6*
O=C(N/N=C/c1ccncc1)c1nc2ccccc2c(=O)[nH]1	-19.0	-37.3	-27.8	-27.8	-0.1	-18.3	nt	nt
CCc1ccc(-c2nc(CN3CCCC(C(=O)NCCc4ccc(OC)c(OC)c4)C3)c(C)o2)cc1 (centres undefined)	-4.9	-10.2	28.0	-30.6	0.1	49.3*	2.7	13.6
COc1ccc(NC(=O)CNC(=O)c2nn(-c3ccc(OC)c(OC)c3)c(=O)c3ccccc23)c(OC)c1	6.9	3.0	-4.0	-1.3	-0.1	2.8	nt	nt
O=C(c1ccc(N2CCN(CCO)CC2)nc1)N1CCOCC1	9.8	7.1	7.1	-36.1	0.0	-12.0	nt	nt
Oc1ccc(Oc2ccc3c(C(F)(F)F)cc(C(F)(F)F)nc3n2)cc1	18.4	23.5	11.0	-3.2	-0.1	49.2*	-11.9	37.4*
COc1ccc(CNC(=O)Cc2nn(C)c(=O)c3ccccc23)cc1	21.7	14.4	10.6	10.1	-0.1	49.1*	4.0	24.2
CC(C)Oc1ncnc2c1[nH]c1ccccc12	16.4	-12.3	2.3	-9.2	-0.1	38.1*	-52.7	24.8
COc1ccc(N2CCN(CCN3C(=O)c4ccccc4C3=O)CC2)cc1	16.3	-5.6	19.0	-21.7	-0.4	-8.2	nt	nt
Cc1cc(N2CCN(C(=O)Oc3ccc([N+](=O)[O-])cc3)CC2)c2ccccc2n1	27.6	nt	23.9	nt	nt	43.0*	0.6	20.3
CCCOc1ncnc2c1[nH]c1ccccc12	-2.1	-5.0	6.8	-27.3	-0.1	39.8*	-40.6	-1.0
Cc1ccc(Cl)cc1N1CCN(C(=O)CCS(=O)(=O)c2ccc3c(c2)NC(=O)CO3)CC1	3.8	14.3	42.2	10.3	-0.1	53.9*	-3.0	24.4
C=C1C(=O)OC2CC1C(OC(C)=O)CC(C)=CCCC(C)=CCCC2(C)O (centres undefined)	45.8	62.0*	43.5	33.3	nt	39.5*	30.2*	33.8
Cc1ccc(-n2c(=O)[nH]c3c(C(N)=O)nc(CC(C)C)nc32)cc1	2.6	2.8	-9.1	7.5	0.0	-7.4	nt	nt
CN(c1cccc(Cl)c1)S(=O)(=O)c1cccc(C(=O)Nc2nc3ccccc3[nH]2)c1	-20.7	0.4	-11.2	-3.3	0.1	42.2*	-38.8	-4.9
O=C1N(c2ccccc2)C[C@@H]2C[C@@H](c3cc4ccccc4o3)N3CCC[C@@]123	95.3*	87.8*	54.1*	90.1*	nt	79.6*	8.9	73.5*
SMILES	LRH-1 inv ag	NCOA3 inh	SRC2 inh	NCOA1 inh	Efflux pump mplx	COUP-TFII inh	Gal4-VP16 ctr	COUP-TFII conf
Cc1cc(/C=N/Nc2ncnc(N)c2[N+](=O)[O-])c(C)n1-c1ccccc1	10.8	45.8	43.1	42.3	0.0	51.6*	43.7*	77.8*
Cc1nc2ccccc2cc1OCc1ccc(Cl)cc1	11.0	-3.8	-0.6	-15.2	0.0	49.6*	-60.9	28.8
COc1cccc(/C(O)=C2/C(=O)C(=O)N(CCCN3CCOCC3)C2c2ccncc2)c1 (centres undefined)	-3.4	9.4	-6.4	-3.3	0.1	-6.7	nt	nt
O=C(C1CCC1)N1CCc2cc(S(=O)(=O)N3CCN(c4ccccc4F)CC3)ccc21	nt	nt	5.9	nt	nt	7.3	nt	nt
Cc1ccsc1/C=N/Nc1cccc(C(=O)O)c1	-239.0	-92.7	-105.8	-104.7	0.0	-52.6	nt	nt
C[C@H]1O[C@@H](O[C@H]2[C@@H](O)C[C@H](O[C@H]3[C@@H](O)C[C@H](O[C@H]4CC[C@@]5(C)[C@H](CC[C@@H]6[C@@H]5C[C@@H](O)[C@]5(C)[C@@H](C7=CC(=O)OC7)CC[C@]65O)C4)O[C@@H]3C)O[C@@H]2C)C[C@H](O)[C@@H]1O	102.1*	91.2*	61.0*	87.3*	0.2	80.4*	48.3*	76.8*
CCC(=O)N(CCc1ccccc1)Cc1cc2cc3c(cc2[nH]c1=O)OCO3	7.0	11.0	-3.6	-13.1	0.4	14.1	nt	nt
Cn1c(=O)n(C)c2cc(/C=N/NC(=O)c3ccncc3)ccc21	nt	nt	nt	nt	0.3	nt	nt	nt
CC1=CC(=O)C(C2CCCCC2)=C/C1=N\OS(=O)(=O)c1ccccc1	nt	nt	nt	nt	nt	48.2*	-3.0	-13.3
CC[n+]1ccccc1/C=C1\Sc2ccc(C)cc2N1C	51.2	39.3	2.9	39.2	0.3	60.6*	8.9	58.8*
C=CCN1c2ccccc2Sc2cnccc21	-23.4	18.7	32.4	16.5	nt	3.4	nt	nt
CCOC(=O)c1c(NC(=S)N2CCN(C)CC2)sc(C)c1-c1ccccc1	-24.4	4.2	-6.9	-6.1	0.0	15.0	nt	nt
CC[C@H](C)[C@@H]1NC(=O)[C@@H](CC(C)C)NC(=O)[C@H](C(C)C)NC(=O)[C@H]2CSSC[C@H](NC1=O)C(=O)N2	102.8*	95.1*	93.6*	95.9*	nt	106.3*	96.5*	112.0*
CC1(C(=O)Nc2ccc3c(c2)OCO3)CCN1C(=O)Cc1ccc(-c2ccccc2)cc1 (centres undefined)	30.3	-3.0	7.6	14.7	nt	42.5*	0.1	33.4
CC(C)(C)OC(=O)NCc1ccc(NC(=O)c2nc[nH]c2C(=O)NCCCCNC(=O)c2[nH]cnc2C(=O)Nc2ccc(CNC(=O)OC(C)(C)C)cc2)cc1	-13.2	15.3	nt	-13.5	0.0	nt	nt	nt
Clc1ccc(/C=N/N2CCN(Cc3ccccc3)CC2)cc1	-8.2	-7.9	16.9	-25.5	0.1	-3.6	nt	nt
CCc1cc(C(c2ccccn2)N2CCN(C)CC2)c(NC(=O)c2ccccc2)s1 (centres undefined)	5.4	-3.4	11.2	-20.1	0.3	1.0	nt	nt
Cc1cccc(NC(=O)C(C)C(=O)c2ccccc2)c1 (centres undefined)	1.8	0.8	14.7	10.2	0.2	-3.5	nt	nt
COC(=O)c1ccccc1NC(=S)N(Cc1ccc2c(c1)OCO2)Cc1cc2ccc(C)cc2[nH]c1=O	11.3	-1.8	4.4	9.6	0.0	0.2	nt	nt
